NALP3 yeast inh = NALP3 inhibition in yeast; Yeast reconstituted NLRP3/ASC/caspase-1, beta-gal luminescence, 24 h; inhibition, % at 10 µM; 330,000 tested, 0.39% active;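 active means inhibition of 50% or more; inactive means inhibition below 50%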;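 further: plate controls were induced DMSO wells for no effect and uninduced yeast grown without galactose for full effect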
PfHsp90 yeast 2 = reduces growth (ATP signal) of yeast expressing P. falciparum Hsp90; 310,000 tested, 0.32% active; inhibition, % at 9.4 µM; S. cerevisiae expressing PfHsp90, BacTiter-Glo ATP, 48 h; yeast lacking PDR1 and PDR3 efflux regulators; AID 504621;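 active means every replicate shows inhibition above about 80%, whatever the replicate mean, limit read from the data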;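 further: 0% = DMSO neutral controls and 100% = 20 µM radicicol positive controls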
TIM10 inh = TIM10 yeast growth inhibition; 330,000 tested, 1.4% active; AID 463195; S. cerevisiae TIM10 strain growth, BacTiter-Glo luminescence, 24 h; inhibition, % at 10 µM;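 active means inhibition of 40% or more at the single tested concentration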;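 further: wild-type TIM10 isogenic control strain grown at permissive 25 °C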
tim23-1 inh = tim23-1 yeast growth inhibition. S. cerevisiae tim23-1 growth, BacTiter-Glo luminescence, 24 h. inhibition, % at 20 µM. 330,000 tested, 1.3% active. AID 463212;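 active means growth inhibition of the mutant yeast at or above 50%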;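 further: temperature-sensitive mutant grown at 25 °C; plate controls were DMSO-treated mutant yeast for no effect and medium wells lacking yeast for full effect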
SKKanGAS inh = inhibitors of SKKanGAS S. pyogenes growth in kanamycin (SK-promoter or general growth effect). BacTiter-Glo, 6 h. inhibition, % at 7.5 µM. 300,000 tested, 1.3% active. AID 1662;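 active means mean replicate score, as percent of positive control median, at least 50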;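 further: strain carries kanamycin resistance gene driven by streptokinase promoter and grows in 40 µg/ml kanamycin; loss of luminescence reflects streptokinase promoter inhibition or plain growth inhibition; 0% = median of DMSO wells and 100% = positive control at its reference dose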
tim10-1 inh = inhibits growth of tim10-1 mutant yeast | S. cerevisiae tim10-1 ts strain growth, BacTiter-Glo, 24 h | inhibition, % at 20 µM | 330,000 tested, 2.2% active | AID 463190;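 active means inhibition of at least 40%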;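 further: mutant grown at 25 °C; 0% = DMSO wells with yeast and 100% = wells holding no yeast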
NALP3 confirm = confirmation of NALP3 inhibitors in yeast. shares compounds with NALP3 yeast inh. yeast expressing human NALP3, luminescence. inhibition, % at 10 µM. 1,300 tested, 81% active; in the data active means inhibition above about 48%
Casp1-ASC yeast = active in yeast caspase-1-ASC counter-screen for NALP3 inhibitors. shares compounds with NALP3 yeast inh. yeast expressing Caspase-1-ASC, luminescence counter screen. inhibition, % at 10 µM. 1,000 tested, 66% active
NALP3 yeast rt = yeast NALP3 inhibition, confirmed on retest; inhibition, % at 10 µM; shares compounds with NALP3 yeast inh; yeast expressing human NALP3, luminescence read-out; 1,000 tested, 53% active
tim10-1 confirm = tim10-1 yeast growth inhibition, confirmed; shares compounds with tim10-1 inh; S. cerevisiae tim10-1 ts strain growth, BacTiter-Glo, 24 h; inhibition, % at 20 µM; 7,400 tested, 56% active; AID 463213;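 active means inhibition of yeast growth at or above a set limit in either of two repeat tests at 20 µM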;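 further: tim10-1 mutant grown at permissive 25 °C to find synthetic lethal compounds; 0% = DMSO yeast wells and 100% = medium wells without yeast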
tim10 confirm = TIM10 yeast growth inhibition, confirmed; shares compounds with TIM10 inh; S. cerevisiae tim10 strain growth, BacTiter-Glo luminescence, 24 h; inhibition, % at 10 µM; 4,600 tested, 63% active; AID 463215;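 active means inhibition of yeast growth at or above a set limit in either of two replicates at 10 µM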;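 further: this counterscreen used the strain with wild-type TIM10; 0% = yeast with DMSO and 100% = medium wells lacking yeast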
tim23-1 confirm = confirmation of tim23-1 mutant yeast growth inhibitors; S. cerevisiae tim23-1 growth, BacTiter-Glo luminescence, 24 h; 4,400 tested, 83% active; inhibition, % at 20 µM; AID 463218; shares compounds with tim23-1 inh;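 active means inhibition above about 39% in either of two replicate wells at 20 µM, limit read from the data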;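 further: temperature-sensitive tim23-1 mutant grown at 25 °C; 0% = DMSO wells with yeast and 100% = medium wells without yeast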
The depositor's hits bear a star. Hits are enriched below; roughly 4.6% of the tested compounds scored in any of these assays. Unless noted, no stated cut-off is given here; in the data, active means inhibition above about 50%; inactive means the rest.

For CCOC(=O)C1CCCN(C(=O)CCNS(=O)(=O)c2cc(Br)cnc2N)C1 (centres undefined) the results were NALP3 yeast inh 5.3, PfHsp90 yeast 2 12.1, TIM10 inh 12.0, tim23-1 inh 9.9, SKKanGAS inh -4.5 and tim10-1 inh 26.9.
For C=C(C)COc1ccc2c(C)c(CC(=O)OC)c(=O)oc2c1C the results were NALP3 yeast inh 66.3*, PfHsp90 yeast 2 28.9, TIM10 inh 86.5*, tim23-1 inh 61.5*, tim10-1 inh 80.4*, NALP3 confirm 77.9*, Casp1-ASC yeast 83.0*, NALP3 yeast rt 79.8*, tim10-1 confirm 75.7*, tim10 confirm 87.5* and tim23-1 confirm 64.8*.
Screening COc1ccc2c(c1)CC/C2=N\OC(=O)c1cccc(C)c1 returned NALP3 yeast inh 52.4*, PfHsp90 yeast 2 -33.7, TIM10 inh 83.2*, tim23-1 inh 52.9*, SKKanGAS inh -7.7, tim10-1 inh 62.4*, NALP3 confirm 5.1, tim10-1 confirm 40.8*, tim10 confirm -12.9 and tim23-1 confirm 81.9*.
Cc1ccc(C(C[N+](=O)[O-])c2c(-c3ccccc3O)[nH][nH]c2=O)cc1 (centres undefined) was read as NALP3 yeast inh 50.8*, PfHsp90 yeast 2 -49.3, TIM10 inh 32.8, tim23-1 inh 66.1*, SKKanGAS inh -15.0, tim10-1 inh 43.8*, NALP3 confirm 50.7*, Casp1-ASC yeast 77.4*, NALP3 yeast rt 58.1*, tim10-1 confirm 37.5* and tim23-1 confirm 56.0*.
`CC(OC(=O)c1ccc2ncsc2c1)C(=O)N(C)C1CCCCC1` (centres undefined) gave NALP3 yeast inh 16.5, TIM10 inh 12.2, tim23-1 inh 28.5 and tim10-1 inh 16.8.
NC(=O)C1CCN(C(=O)c2ccc(-c3ccccc3Cl)o2)CC1 was read as NALP3 yeast inh 9.4, PfHsp90 yeast 2 11.9, TIM10 inh 6.7, tim23-1 inh 14.9 and tim10-1 inh 5.2.
`Cc1ccc(S(=O)(=O)NCC(C)n2nc(C)cc2C)cc1` (centres undefined) gave NALP3 yeast inh 0.6, PfHsp90 yeast 2 8.4, TIM10 inh 3.8, tim23-1 inh -2.8, SKKanGAS inh 9.2 and tim10-1 inh -3.3.
For CS/C(=N\S(=O)(=O)c1cccs1)Nc1cccc(Cl)c1C the results were NALP3 yeast inh -117.6, PfHsp90 yeast 2 -10.3, TIM10 inh 24.4, tim23-1 inh 19.9, SKKanGAS inh 9.0, tim10-1 inh 19.3 and NALP3 confirm -3.3.
`CCC1([N+](=O)[O-])COC(c2ccc(OC)cc2)OC1` (centres undefined) gave PfHsp90 yeast 2 5.6.
Screening Cc1cccc(NCc2cc(Cl)cc(Cl)c2O)n1 returned NALP3 yeast inh 52.8*, PfHsp90 yeast 2 -11.7, TIM10 inh 29.3, tim23-1 inh 52.1*, SKKanGAS inh 3.5, tim10-1 inh 42.6*, NALP3 confirm 50.7*, Casp1-ASC yeast 57.0*, NALP3 yeast rt 55.9*, tim10-1 confirm 27.0 and tim23-1 confirm 56.0*.
Screening CCNC(=O)c1c(O)c2ccccc2[nH]c1=O returned NALP3 yeast inh 68.3*, PfHsp90 yeast 2 26.4, TIM10 inh 26.7, tim23-1 inh 53.9*, SKKanGAS inh -1.4, tim10-1 inh 12.5, NALP3 confirm 78.8*, Casp1-ASC yeast 52.6*, NALP3 yeast rt 70.8* and tim23-1 confirm 41.4*.
Screening Cc1c2ccccc2c(C)c2c1ccc1ccccc12 returned NALP3 yeast inh 65.2*, PfHsp90 yeast 2 -1.6, TIM10 inh 83.7*, tim23-1 inh 76.8*, tim10-1 inh 49.7*, NALP3 confirm 61.9*, tim10-1 confirm 46.8*, tim10 confirm 88.0* and tim23-1 confirm 80.0*.
`O=C(O)c1cccc(-n2sc3ccccc3c2=O)c1` gave NALP3 yeast inh 22.5, PfHsp90 yeast 2 -3.3, TIM10 inh 2.4, tim23-1 inh 8.9 and tim10-1 inh 1.3.
For O=Nc1c(-c2c(O)[nH]c3cc(Br)ccc23)[nH]c2ccccc12 the results were NALP3 yeast inh 66.7*, PfHsp90 yeast 2 5.0, TIM10 inh 31.8, tim23-1 inh 50.6*, SKKanGAS inh 95.2*, tim10-1 inh 9.4, NALP3 confirm 71.2*, Casp1-ASC yeast 55.8*, NALP3 yeast rt 64.2* and tim23-1 confirm 56.9*.
`Cc1ccc(NC(=O)Cn2c(-c3ccc(F)cc3)cnc2SCC(=O)Nc2c(C)cccc2C)cc1` gave NALP3 yeast inh 8.3, PfHsp90 yeast 2 -37.2, TIM10 inh 10.2, tim23-1 inh -0.3, SKKanGAS inh 2.5 and tim10-1 inh 14.2.
N#Cc1ccc(C(=O)CN2CCN(c3ccccc3)CC2)cc1 was read as NALP3 yeast inh 15.9, PfHsp90 yeast 2 13.3, TIM10 inh -3.9, tim23-1 inh 5.4, SKKanGAS inh 0.7 and tim10-1 inh -3.3.
`Cc1nn(CC(=O)NC(=O)NC2CCCC(C)C2C)c(=O)c(C#N)c1C` (centres undefined) gave NALP3 yeast inh 5.4, PfHsp90 yeast 2 -5.8, TIM10 inh 5.3, tim23-1 inh 6.7, SKKanGAS inh 1.3 and tim10-1 inh 2.0.
`CN1CCN(c2cc(-c3ccccc3)nc3cc(-c4ccc(F)cc4)nn23)CC1` gave NALP3 yeast inh 52.0*, TIM10 inh 33.6, tim23-1 inh 55.3*, SKKanGAS inh 11.2, tim10-1 inh 10.7, NALP3 confirm 63.0*, Casp1-ASC yeast 67.8*, NALP3 yeast rt 65.8* and tim23-1 confirm 43.1*.
`O=C(Nc1nsc(-c2ccccc2)n1)c1cccs1` gave NALP3 yeast inh 54.4*, PfHsp90 yeast 2 13.0, TIM10 inh 33.7, tim23-1 inh 68.3*, SKKanGAS inh 1.0, tim10-1 inh 33.3, NALP3 confirm 64.7*, Casp1-ASC yeast 39.9, NALP3 yeast rt 48.8 and tim23-1 confirm 52.7*.
